Bioassay records: PubChem BioAssay, National Center for Advancing Translational Sciences (NCATS)
This is a sample that favours compounds with a hit; in the whole collection about 19% have one here.
DT40 TDP1 no CPT: qHTS for Inhibitors of human tyrosyl-DNA phosphodiesterase 1 (TDP1): qHTS in cells in absence of CPT; DT40 Tdp1-/- hTDP1 cells, no CPT, ATP luminescence, 48 h; Potency, µM (highest dose often 46.2 µM), for the others: at the highest dose activity change, negative = growth inhibition, actives largely listed as inhibitors; 420,000 compounds, 15% hits; further: potency means the concentration at half of the fitted maximal effect; nearly all actives have a fitted effect of over 55% in size
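Readout: luminescence from CellTiter-Glo after 30 min in the dark at RT. Cells: DT40 Tdp1-/- with stable hTDP1, 400/well. Exposure: compounds alone, ≥48 hr, 37 °C.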
HT1080 IDH1KD tx: toxicity to HT-1080 IDH1 knockdown cells (counter line); 360,000 compounds, 2% hits; AID 686971; HT-1080 IDH1 knockdown viability, ATP luminescence, 48 h; Potency, µM (highest dose often 46.1 µM), inactives show top-dose activity, negative = toxicity, most hits filed as cytotoxic;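 further: potency means the concentration at half of the fitted maximal effect; 0% = DMSO wells and -100% = cell-free medium wells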
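After a 2 h attachment period, IDH1KD HT-1080 cells took pin-transferred compound for 48 h at 37 °C; ATP-based luminescence after 10 min room-temperature reagent incubation reported viability.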
IL-1B inflam inh: inhibitors of inflammasome signaling (IL-1 beta secretion); THP-1 LPS/ATP IL-1B secretion, AlphaLISA, 16 h; active compounds read low; activity change, % at 57.5 µM; 360,000 compounds, 4.7% hits; in the data active means activity change below about -50%; inconclusive means mostly about -30% to -49%
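Secreted IL-1B measured by AlphaLISA bead assay after 16 h compound exposure of THP-1 cells; compounds (final up to 57.5 uM) added 1 h before LPS (250 ng/mL) and ATP (1.25 mM) stimulation; lower signal means less secretion.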
HT1080-NT tox: kills 2HG-producing HT-1080-NT fibrosarcoma cells. 360,000 compounds, 1.6% hits. HT-1080-NT fibrosarcoma viability, CellTiter-Glo ATP luminescence, 48 h. Potency, µM (top dose mostly 46.1 µM), without a hit: at the highest dose activity, negative = less viability, actives largely listed as cytotoxic. AID 686970;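 further: NT is the 2HG producing partner of a matched IDH1 knockdown line; potency means the concentration at half of the fitted maximal effect; 0% = DMSO-treated cells and -100% = media-only wells without cells; nearly all actives have a fitted effect of over 55% in size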
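Read-out is CellTiter-Glo luminescence after 10 minutes at room temperature, following 48 hours' compound treatment of HT-1080-NT cells (750 cells/well, RPMI, 5% FBS, 37 degrees C).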
DT40 TDP1 CPT: growth inhibition of DT40 Tdp1-/-;hTDP1 cells with camptothecin (screen for TDP1 inhibitors); chicken DT40 Tdp1-/-;hTDP1 cells + 20 nM CPT, ATP luminescence, 48 h; Potency, µM (top dose mostly 46.2 µM), for the others: at the highest dose activity change, negative = growth inhibition, usual class: inhibitors; 420,000 compounds, 12% hits; AID 686979; further: potency means the concentration at half of the fitted maximal effect; nearly all actives have a fitted effect of over 55% in size
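Cell growth measured by CellTiter-Glo luminescence after a minimum 48 h, 37 C compound exposure with 20 nM CPT in Tdp1-knockout DT40 cells stably expressing hTDP1, seeded 400/well; qHTS titration format.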
An asterisk follows results filed as active; ? = inconclusive; · = not tested or not shown; ! = not confirmed by another sample; [ ] = dose if it differs, or a comment. Unless noted, the call rests on the fitted dose curve; in most records, active means well fitted curve in the direction sought with a large enough effect; inconclusive means small, poorly fitted or top-dose-only effect, or another doubt; inactive means no such curve, though single readings can be large; an effect the other way counts as inactive or inconclusive. Unless noted, on the % scale 0 is the no-effect control and ±100 the full control effect.

SMILES | DT40 TDP1 no CPT | HT1080 IDH1KD tx | IL-1B inflam inh | HT1080-NT tox | DT40 TDP1 CPT
C(=C\n1nnc2ccccc21)/c1ccc[nH]1 | 23µM* | 10% | -10 | 7% | 18µM*
Cc1ccc2oc(=O)c3cc(C(=O)NCCCN4CCc5ccccc5C4)sc3c2c1 | ? | -3% | 3 | 0% | 18µM*
O=C(c1ccc(N2CCOCC2)c([N+](=O)[O-])c1)N1CCN(c2ccccc2)CC1 | ? | -3% | -16 | 2% | ?
COC(=O)c1ccc2nc(-c3ccc(C)cc3)c(Cc3cccc(F)c3)n2c1 | 21µM* | 5% | 31 | -8% | 21µM*
CC(=NNC(=S)N1CCN(c2ccccn2)CC1)c1ccccn1 | 16µM* | ? | 41 | -9% | 18µM*
CCOC(=O)C1=C(CN2CCCCC2)NC(=O)NC1c1cc(C)ccc1C (centres undefined) | ? | -9% | 4 | 1% | ?
NC(=S)N/N=C/c1ccc(-c2cc(Cl)ccc2Cl)o1 | 3.3µM* | ? | 52 | 3.2µM* | 2.6µM*
CCN(CC)C(=O)C1=C(C)Nc2nc3ccccc3n2C1c1cccc(OC)c1 (centres undefined) | ? | 11% | ? | 0% | ?
C[C@H]1CN([C@@H](C)CO)C(=O)c2cc(Br)cnc2O[C@@H]1CN(C)C(=O)C1CCC1 | ? | -3% | -13 | 3% | -27%
N#Cc1c(N)sc2c1CCN(CCc1ccccc1)C2 | ? | -8% | 1 | -2% | 18µM*
COCCCNC(=O)c1ccc(Cn2c(=O)c3ccccc3n(Cc3cc(C)ccc3C)c2=O)cc1 | -16% | -5% | -18 | -2% | -4%
Fc1ccc(NC(=S)N/N=C/c2cccc(Br)c2)c(F)c1 | 4.1µM* | 2% | -4 | ? | 6.5µM*
COc1ccc(-c2ccc3[nH]c4c(c3c2)CCN2C[C@@H]([C@H](C)OC(=O)Nc3cc(Cl)cc(Cl)c3)[C@@H](N(C)C(=O)Nc3cc(Cl)cc(Cl)c3)C[C@@H]42)cc1 | ? | -4% | -18 | -19% | ?
CCOC(=O)N1CCN(Cc2ccc(O)c3ncccc23)CC1 | 0.65µM* | 6.5µM* | -9 | 21µM* | 0.58µM*
O=C(O)c1ccc(C2Nc3ccccc3C(=O)N2Cc2ccccc2)cc1 (centres undefined) | -6% | 32% | 8 | 19% | -10%
Cc1nn(C)c(Cl)c1NC(=O)OCc1ccc(F)cc1 | 16µM* | -17% | 9 | -11% | ?
CC(C)(C)n1nnnc1C(c1ccccc1)N1CCN(c2ncccn2)CC1 (centres undefined) | -22% | 1% | -20 | 18% | 1%
O=C(Oc1ccc(-c2nnco2)cc1)N(c1ccccc1)c1ccccc1 | ? | -8% | -79* | -2% | ?
CN(C)c1ccc(-c2c(-c3ccc4c(c3)OCO4)noc2-c2ccsc2)cn1 | ? | -2% | -9 | 0% | ?
N=c1c2c(-c3ccccc3)c(-c3ccccc3)n(Cc3ccco3)c2ncn1CCCO | 23µM* | 8.2µM* | · | 21µM* | 13µM*
Cc1ccccc1C(=O)Nc1nnc(-c2ccco2)o1 | 18µM* | -9% | -2 | 0% | 21µM*
Cc1cc(C(=O)OCC(=O)NC2CCCC2)c2ccccc2n1 | 10% | -5% | 4 | -10% | 2%
CCOC(=O)C1=C(COC(=O)CCOc2ccc(C)cc2)NC(=O)NC1C (centres undefined) | 5.8µM* | -27% | ? | ? | 6.5µM*
Cc1cccc(C(=O)N(CC(=O)Nc2sc(C)c(C)c2C(N)=O)C2CCCC2)c1 | ? | -16% | ? | -21% | ?
CCCCNC(=O)C(NC(=O)c1ccc(-c2ccccc2)cc1)C(=O)c1ccccc1 (centres undefined) | ? | 12% | 30 | 10% | ?
COc1cc(OC)cc(-c2sc3ccc(OC)cc3c2C#CC2(N)CCCCC2)c1 | 15µM* | ? | ? | ? | ?
